# PubChem BioAssay (NCI)
# Where “and” joins values, the source holds several entries; their conditions need not be identical. Equal entries are not always repeated. About 83,000 compounds went through this panel and 20% of them were active in at least one assay; those are over-represented in the sample as a whole.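 Note: values are percent growth. 100 is the growth of untreated cells, values between 100 and 0 indicate rising inhibition; between -100 and 0 indicates cell death.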 Calls of active or inactive are those of the source. The calls were made as follows: active = growth percent below 10; inactive = the rest.
# Test system: HL-60(TB) leukemia
# Experiment: NCI-60 one-dose screen, 48 h (100 = growth as untreated, 0 = no growth, -100 = all killed)
# Conditions: 10 µM unless noted
row,SMILES,growth
1,Clc1ccc(C2=NN(c3ccccc3)[C@H](c3cn(-c4ccccc4)nc3-c3ccccc3)C2)cc1,116% (inactive)
2,CCN(CC)c1ccc2c(c1)Oc1nc(N)c(C#N)c(N)c1C2Sc1ccc(OC)cc1 (stereo not given),-16.6% (active)
3,COc1cc(OC)c(C(=O)/C=C/c2ccc(C(F)(F)F)cc2)c(OC)c1,45.1% (inactive)
4,C#CCn1cc(C=C2C(=O)NC(=S)NC2=O)c2cc(Cl)ccc21,-4.45% (active)
5,CN1CCN(CC#CCn2c3c(c4ccccc42)C[C@]2(C)[C@H]4CC[C@@H]5[C@H]6[C@H]7OC(=O)[C@@]6(CCC7(C)C)CC[C@@]5(C)[C@]4(C)CC[C@H]2C3(C)C)CC1,66.3% (inactive)
6,COC(=O)c1cc(=O)nc(N/N=C/c2ccccc2O)s1,87.3% (inactive)
7,NC(=S)NN=C1CCC(C2CCCCC2)CC1 (stereo not given),91.2% (inactive) and 70.9% (inactive)
8,NS(=O)(=O)c1ccc(CCN2C(=O)/C(=C\c3ccccc3)C=C2c2ccc(Cl)cc2)cc1,104% (inactive)
9,CC[C@]12C=CCN3CC[C@@]4(c5cc(NC(=O)CCC(=O)O[C@H]6CC[C@H]7[C@@H]8CCC9=CC(=O)CC[C@@H]9[C@H]8CC[C@]67C)c(OC)cc5N(C)[C@H]4[C@@](O)(C(=O)OC)[C@@H]1OC(C)=O)[C@@H]32,62.5% (inactive)
10,COC(=O)CNC(=O)C(=O)c1c(O)c(O)c(C(C)C)c2cc(C)c(-c3c(C)cc4c(C(C)C)c(O)c(O)c(C(=O)C(=O)NCC(=O)OC)c4c3O)c(O)c12,24.6% (inactive)
11,COC(=O)c1cccc(NC(=O)c2ccc(-c3cccc(N)c3)o2)c1,99.9% (inactive)
12,C#Cc1cccc(Nc2ncnc3cc(OC)c(OCCCCCCC(=O)NO)cc23)c1,2.38% (active)
13,NC(=O)CSSCC(N)=O,9.36% (active)
14,O=C(Nc1ccc(Cl)cc1)Nc1ccc(Cl)c(Cl)c1,-23.6% (active)
15,O=C(/C(=C/c1ccc([N+](=O)[O-])cc1)SCc1ccc(F)cc1)c1ccc(Cl)cc1,64.2% (inactive)
16,O=C1c2ccccc2C(=O)c2c1oc1c2c(=O)[nH]c2ccc(Cl)cc21,94.5% (inactive)
17,CCc1nc2cc(/C=C/C(=O)NO)ccc2c(=O)n1CCc1ccc(F)cc1,-7.3% (active)
18,O=C(CN1CCN(c2cc3c(cc2F)c(=O)c(C(=O)N/N=C/c2ccccc2O)cn3C2CC2)CC1)N/N=C\c1ccccc1O,1.69% (active)
19,Cc1ccc(Cl)cc1NC(=O)N(C)CCO,92% (inactive)
20,Oc1c(C(Nc2cccc3ccccc23)c2ccccc2)ccc2cccnc12 (stereo not given),-37.4% (active)

row,SMILES,growth
1,CCOC(=O)c1cc(C(=O)c2ccc(OC)c(OC)c2)n2ccc(-c3ccccn3)cc12,110% (inactive)
2,O=C(Nc1ccc(Cl)c(C(F)(F)F)c1)Nc1ccc(-c2cccnc2)cc1N1CCC(CO)CC1,-6.89% (active)
3,C=CCCCCOc1cccc(/C=C2\N=C3SCCCN3C2=O)c1,94.9% (inactive)
4,Cc1cc2nc3ccc(=[N+](C)C)cc-3sc2cc1N,-50.3% (active) and -34.8% (active)
5,O=C1c2cccnc2C(=O)c2c1c(C(=O)OCCN1CCCCC1)c1ccccn21,-46.5% (active)
6,COC(=O)[C@@H](CCCCNC(=O)[C@]12CCC(C)(C)C[C@@H]1C1=CC[C@@H]3[C@@]4(C)C/C(=C/c5ccco5)C(=O)C(C)(C)[C@@H]4CC[C@@]3(C)[C@]1(C)CC2)NC(=O)[C@]12CCC(C)(C)C[C@@H]1C1=CC[C@@H]3[C@@]4(C)C/C(=C/c5ccco5)C(=O)C(C)(C)[C@@H]4CC[C@@]3(C)[C@]1(C)CC2,114% (inactive)
7,CCN(CC)c1nc(SCc2ccccc2Cl)ncc1C,89.7% (inactive)
8,Cc1ccc2c(ccc3c[n+]4c5ccccc5ccc4n32)c1,2.59% (active)
9,Cn1c2ccccc2c2nnc(NCCCCO)nc21,139% (inactive)
10,COc1cccc(OC(=O)c2ccccc2)c1OC(=O)c1ccccc1,69.6% (inactive)
11,Cc1cc(O)ccc1C1=NN(c2ccc(S(N)(=O)=O)cc2)C(=O)CC1,4.22% (active)
12,CN1CCN(CCCN2c3ccccc3Sc3ccc(Cl)cc32)CC1,98.9% (inactive) and 50.7% (inactive)
13,O=C(/C=C/c1ccc(Cl)cc1)c1ccc(O)c(CN2CCN(c3cc4c(cc3F)c(=O)c(C(=O)O)cn4C3CC3)CC2)c1,51.5% (inactive)
14,CN1CCN(CCCOc2cccc3nc(Nc4ccc(Cl)c(C(F)(F)F)c4)ccc23)CC1,82.3% (inactive)
15,Cc1ccc(/C=C2\Oc3cc(OCC(=O)c4ccc(Cl)cc4)ccc3C2=O)cc1,50.7% (inactive)
16,COc1cc(-c2nc(/C=C3/C(=O)Nc4ccccc43)c3ccccn23)cc(OC)c1OC,89.6% (inactive)
17,O=C(Nc1cccc(-n2cc(-c3ccncc3)c(-c3ccc(Cl)c(O)c3)n2)c1)Nc1ccc(Cl)c(Cl)c1,-6.98% (active)
18,C=CCc1c(O)c(C(=O)/C=C/c2ccc(Cl)cc2)c(OC)c2ccoc12,25.4% (inactive)
19,Cn1c(O)c(C=NCCN=Cc2c(O)n(C)c(=O)n(C)c2=O)c(=O)n(C)c1=O,-60% (active)
20,O=C1COCCN1c1ccc(Nc2nc(Cl)nc(OCc3cn(Cc4ccccc4)nn3)n2)cc1,40.3% (inactive)
